According to PubChem BioAssay (EPA / NIEHS):
“And” between values parts separate entries of the source, which are not always exact repeats. Identical values can stand only once. Results filed as inconclusive are left out. Where a structure was tested more than once in an assay, its records may differ in their call. The source made the active and inactive calls. How the source made its calls, unless noted: active means hit-call score of the fitted dose curve at least 0.9, where 1 is the maximum; inactive means score below 0.9.

What was measured:
[1] = CCTE_Shafer_MEA_dev_firing_rate_mean: CCTE's Neural Network Formation Assay for Mean Firing Rate, Shafer Lab (AID 2284031);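 on AC50: curve fitted for loss of firing so AC50 reflects decreased mean firing rate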
In short: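 Spike frequency (spikes/recording length, averaged over active electrodes) was recorded on days 5, 7, 9 and 12 and collapsed to AUC; rat cortical cultures received compound continuously over 12 days of network development.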

[2] = CCTE_Shafer_MEA_dev_per_burst_spike_percent: CCTE's Neural Network Formation Assay for Percent of Spikes in a Burst, Shafer Lab (AID 2284032);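 on AC50: fitted as a decrease in burst spike percentage below DMSO baseline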
In short: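 Value is trapezoidal AUC over recordings on days 5, 7, 9 and 12 of the well-mean fraction of spikes falling in single-electrode bursts; rat cortical cultures exposed continuously from plating, treatment renewed DIV 5 and 9, fitted downward against DMSO.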

[3] = CCTE_Shafer_MEA_dev_burst_rate: CCTE's Neural Network Formation Assay for Burst Rate, Shafer Lab (AID 2284042);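 on AC50: potency for loss of burst rate below DMSO control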
In short: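 Developmental network assay measuring how 12-day exposure of rat cortical neuron cultures alters bursting on extracellular MEA recordings. Values are AUC of well-mean burst rate across four recording days, relative to DMSO vehicle.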

[4] = CCTE_Shafer_MEA_dev_bursting_electrodes_number: CCTE's Neural Network Formation Assay for Number of Bursting Electrodes, Shafer Lab (AID 2284043; active means hit-call score of the fitted dose curve at least 0.9, where 1 is the maximum;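 on AC50: potency is for loss of bursting electrodes relative to DMSO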)
In short: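 Number of electrodes reaching ≥1 burst every 2 min was recorded at DIV 5, 7, 9 and 12 and collapsed as trapezoidal area under the curve. Cultures were rat cortical neurons on MEA plates, dosed continuously from plating with medium and treatment refreshed on DIV 5 and 9.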

[5] = CCTE_Shafer_MEA_dev_per_burst_interspike_interval: CCTE's Neural Network Formation Assay for Burst Interspike Interval, Shafer Lab (AID 2284044);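 on AC50: potency for a decrease of within-burst interspike interval below DMSO level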
In short: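 Rat cortical primary cultures, 16 electrodes/well; compound from plating, renewed with full media change DIV 5 and 9. Spikes via adaptive detector; per-burst ISI well-mean over active bursting electrodes; AUC of DIV 5/7/9/12 recordings; loss-direction fit vs DMSO.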

[6] = CCTE_Shafer_MEA_dev_burst_duration_mean: CCTE's Neural Network Formation Assay for Mean Burst Duration, Shafer Lab (AID 2284045);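 on AC50: curve fitted for loss meaning shorter burst duration than DMSO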
In short: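 Mean single-electrode burst duration (first to last spike), averaged over bursting electrodes per well, then integrated as area-under-curve across recordings at days 5, 7, 9 and 12. Rat cortical cultures on MEAs, compound present from plating, refreshed at feeds.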

[7] = CCTE_Shafer_MEA_dev_interburst_interval_mean: CCTE's Neural Network Formation Assay for Mean Interburst Interval, Shafer Lab (AID 2284046);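 further: well-mean interburst interval of bursting electrodes as AUC over four recording days; curve fitted for decrease in interburst interval relative to DMSO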
In short: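 Network formation assay in primary rat cortical cultures, exposed from DIV 0 to 12. Mean interburst interval per well, integrated as AUC over four recordings.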

[8] = CCTE_Shafer_MEA_dev_inter_network_spike_interval_mean: CCTE's Neural Network Formation Assay for Mean Inter-network Spike Interval, Shafer Lab (AID 2284047);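 on AC50: potency for a decrease in mean inter-network spike interval below DMSO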
In short: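 Compound was given at plating to primary rat cortical neurons and renewed with full medium changes on DIV 5 and 9. Extracellular activity was recorded on days 5, 7, 9, 12; AUC values were fitted for loss relative to DMSO control.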

[9] = CCTE_Shafer_MEA_dev_network_spike_number: CCTE's Neural Network Formation Assay for Number of Network Spikes, Shafer Lab (AID 2284048);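 further: synchronized bursts across electrodes counted on days 5 7 9 12 and integrated as AUC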;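 on AC50: fit as a loss of signal meaning fewer network spikes than DMSO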
In short: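 Number of network spikes (coordinated firing across electrodes) recorded on days 5, 7, 9 and 12 and summarised as area under the curve. Rat cortical cultures on MEA, continuous compound exposure with full medium/treatment exchange at DIV 5 and 9.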

[10] = CCTE_Shafer_MEA_dev_network_spike_peak: CCTE's Neural Network Formation Assay for Mean Number of Electrodes in Network Spike, Shafer Lab (AID 2284049);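 on AC50: fitted for loss of signal meaning fewer electrodes in network spikes than DMSO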
In short: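 Rat cortical primary culture, 1.5 x 10^5 cells/well, 48-well MEA (16 electrodes/well). Dosing day 0 through DIV 12, full media/compound exchange DIV 5, 9. AxIS adaptive spike detection; AUC over days 5/7/9/12; loss-of-signal vs DMSO.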

DIO2 (gene 1734) = test: CCTE_GLTED_hDIO2: CCTE's human Deiodinase 2 (DIO2) Inhibition Assay, Great Lakes Toxicology and Ecology Division (GLTED) Lab (AID 2284050; active means hit-call score of the fitted dose curve at least 0.9, where 1 is the maximum)
In short: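 Iodide released by human deiodinase 2 over 3 h with test chemical, measured spectrophotometrically via Sandell-Kolthoff cerium/arsenic reaction. Run n=3; inhibition referenced to DMSO.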

[11] = CCTE_Shafer_MEA_dev_spike_duration_mean: CCTE's Neural Network Formation Assay for Mean Spike Duration, Shafer Lab (AID 2284051);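 further: mean network spike duration pooled as area under curve over DIV 5 to 12 recordings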;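 on AC50: potency for a decrease in mean network spike duration versus DMSO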
In short: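 With DMSO as baseline, loss of mean network spike duration was scored from extracellular recordings of rat cortical neurons on MEA plates. Exposure spanned plating to DIV 12; the four recording days were collapsed into one AUC value.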

[12] = CCTE_Shafer_MEA_dev_network_spike_duration_std: CCTE's Neural Network Formation Assay for Standard Deviation of Network Spike Duration, Shafer Lab (AID 2284052);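 further: hits are decreases in network spike duration SD versus DMSO vehicle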
In short: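 Developing networks of rat cortical neurons were exposed over twelve days in vitro on 48-well MEA plates. Trapezoidal AUC of recordings (DIV 5–12) was analysed for signal loss relative to DMSO vehicle.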

[13] = CCTE_Shafer_MEA_dev_per_network_spike_spike_number_mean: CCTE's Neural Network Formation Assay for Mean Number of Spikes in a Network Spike, Shafer Lab (AID 2284053);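 on AC50: fitted as decrease in spikes per network spike relative to DMSO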
In short: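 First, rat cortical cells (1.5 x 10^5/well) were seeded onto MEA wells; second, dosing began at plating and was refreshed on DIV 5 and 9; finally, network-spike spike counts across DIV 5–12 were summarized as AUC.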

[14] = CCTE_Shafer_MEA_dev_per_network_spike_spike_percent: CCTE's Neural Network Formation Assay for Percent of Spikes in a Network Spike, Shafer Lab (AID 2284054)
In short: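 Metric: fraction of spikes falling in a 0.05 s window at network-spike peaks. Recordings were made on days 5, 7, 9 and 12 and collapsed by trapezoidal AUC. Cultures were rat cortical neurons on MEA plates, dosed continuously from plating, re-dosed at media changes.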

[15] = molecular target: Estrogen receptor (Homo sapiens) (UniProt P03372); test: CCTE_Deisenroth_AIME_384WELL_LUC_Active: CCTE's 384-well Estrogen Receptor Transactivation Assay with AIME metabolic competence (ERTA luciferase; metabolism positive), Deisenroth Lab (AID 2284030; active means hit-call score of the fitted dose curve at least 0.9, where 1 is the maximum)
In short: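 Test chemicals (10-point series, 0.002 - 200 uM) were preincubated 2 hours with alginate-immobilized phenobarbital/beta-naphthoflavone-induced male Sprague Dawley rat liver S9; conditioned medium then went onto VM7Luc4E2 breast cells for 24 hour. Luciferase gain-of-signal fitted relative to 17beta-estradiol.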

[16] = CCTE_Deisenroth_AIME_384WELL_CTox_Active: Cytotoxicity Assessment (CTOX) in CCTE's 384-well Estrogen Receptor Transactivation Assay with AIME metabolic competence (metabolism positive), Deisenroth Lab (AID 2284037; active means hit-call score of the fitted dose curve at least 0.9, where 1 is the maximum;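 further: chemicals first conditioned 2 h by alginate-bound induced rat liver S9 before cells; activity means signal loss indicating cell death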)
In short: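 Cytotoxicity in VM7Luc4E2 breast cells, 24 hour, measured as protease-substrate fluorescence loss, after 2-hour metabolic conditioning with induced rat hepatic S9 in alginate microspheres. Concentrations 0.002 - 200 uM, 10 points, bidirectional fitting.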

[17] = molecular target: Estrogen receptor (Homo sapiens) (UniProt P03372); test: CCTE_Deisenroth_AIME_384WELL_LUC_Inactive: CCTE's 384-well Estrogen Receptor Transactivation Assay without AIME metabolic competence (ERTA luciferase; metabolism negative), Deisenroth Lab (AID 2284038; active means hit-call score of the fitted dose curve at least 0.9, where 1 is the maximum;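 further: VM7Luc4E2 breast cells given medium preincubated 2 h with S9-free microspheres; hits raise estrogen receptor luciferase signal so potencies reflect agonists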)
In short: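 VM7Luc4E2 ER transactivation, luciferase bioluminescence after 24 h, using medium pre-incubated 2 h with S9-free alginate microspheres. Concentrations 0.002–200 uM; gain of signal fitted relative to 17beta-estradiol.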

[18] = molecular target: Estrogen receptor (Homo sapiens) (UniProt P03372); test: CCTE_Deisenroth_AIME_384WELL_LUC_Shift: CCTE's 384-well Estrogen Receptor Transactivation Assay with AIME metabolic competence data shift (ERTA luciferase; difference in metabolism positive and negative), Deisenroth Lab (AID 2284041);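 further: shift is response with S9 minus without S9 so positive means metabolism raised ER signal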
In short: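 Test chemicals (0.002–200 uM, 10-point) were pre-incubated 2 h with alginate microspheres containing phenobarbital/beta-naphthoflavone-induced male Sprague Dawley rat liver S9 or water, then medium was transferred to VM7Luc4E2 cells for 24 h luciferase readout; shift = S9-positive minus S9-negative normalized response.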

[19] = CCTE_Deisenroth_AIME_384WELL_CTox_Inactive: Cytotoxicity Assessment (CTOX) in CCTE's 384-well Estrogen Receptor Transactivation Assay without AIME metabolic competence (metabolism negative), Deisenroth Lab (AID 2284039; active means hit-call score of the fitted dose curve at least 0.9, where 1 is the maximum;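 further: cell viability via live-cell protease substrate cleaved to fluorescent probe; cells exposed 24 h to medium preincubated 2 h with alginate-water beads without S9; loss of fluorescence signal means loss of viability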)
In short: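 Fluorescence from a live-cell protease substrate, read after 24 h in VM7Luc4E2 cells, indicated viability. Test medium came from a 2 h AIME step without hepatic S9 (alginate-water microspheres); concentrations spanned 0.002 - 200 uM, single technical replicate per run.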

Measured: AC50

Estrogen receptor (Homo sapiens), sequence (P03372 whole entry, looked up): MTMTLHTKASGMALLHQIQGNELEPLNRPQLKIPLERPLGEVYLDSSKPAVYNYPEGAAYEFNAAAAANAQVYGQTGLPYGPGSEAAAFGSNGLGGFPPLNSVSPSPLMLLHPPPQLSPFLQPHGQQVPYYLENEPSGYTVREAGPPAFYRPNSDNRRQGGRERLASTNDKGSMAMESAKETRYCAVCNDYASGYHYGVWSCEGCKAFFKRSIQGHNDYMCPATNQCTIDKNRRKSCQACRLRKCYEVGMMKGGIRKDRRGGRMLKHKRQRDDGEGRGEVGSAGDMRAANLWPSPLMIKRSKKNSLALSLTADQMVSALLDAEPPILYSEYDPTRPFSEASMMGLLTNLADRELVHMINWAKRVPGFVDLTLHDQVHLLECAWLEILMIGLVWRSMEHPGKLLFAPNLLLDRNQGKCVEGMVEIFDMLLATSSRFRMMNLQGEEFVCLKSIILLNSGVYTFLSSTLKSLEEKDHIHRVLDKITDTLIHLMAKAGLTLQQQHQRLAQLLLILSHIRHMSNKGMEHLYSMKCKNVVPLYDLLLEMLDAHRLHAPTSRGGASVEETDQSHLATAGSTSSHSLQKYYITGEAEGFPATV

C=C(C)[C@H]1Cc2c(ccc3c2O[C@@H]2COc4cc(OC)c(OC)cc4[C@@H]2C3=O)O1
active: [1] 19.6 nM and 16.2 nM | [2] 24.4 nM and 20.6 nM | [3] 17.3 nM and 6.73 nM | [4] 22.8 nM and 12.4 nM | [5] 36.4 nM and 32.6 nM | [6] 29.8 nM and 31 nM | [7] 41.4 nM and 31.6 nM | [8] 20.1 nM and 26.2 nM | [9] 14 nM and 10.7 nM | [10] 24.9 nM and 16.5 nM | [11] 35.4 nM and 21.1 nM | [12] 27.7 nM and 14.6 nM | [13] 14.5 nM | [14] 16.8 nM and 13.3 nM
inactive: DIO2 (gene 1734)

CCOP(=S)(OCC)OC(Cl)C(Cl)(Cl)Cl (stereo not given)
active: [1] 23.4 µM | [2] 50 µM and 19 µM | [3] 77.2 µM and 23.6 µM | [4] 31.8 µM and 23.2 µM | [5] 23.4 µM | [6] 23.4 µM | [7] 50 µM and 13.7 µM | [8] 13.1 µM | [9] 23.1 µM | [10] 50 µM and 20.2 µM | [11] 50 µM and 23.4 µM | [12] 13.9 µM | [13] 50 µM and 17.4 µM | [14] 26.7 µM and 18.6 µM
inactive: [5] | [6] | [8] | [9] | [12]

CCCCOC(=O)[C@@H](C)Oc1ccc(Oc2ccc(C#N)cc2F)cc1
inactive: [15] | [16] | [17] | [18]

COP(=O)(OC)C(O)C(Cl)(Cl)Cl (stereo not given)
active: [2] 50 µM | [4] 36.9 µM and 15 µM | [5] 90.8 µM | [9] 2.98 µM | [10] 75.4 µM and 15 µM | [11] 50 µM and 15 µM | [13] 50 µM and 15 µM | [14] 50 µM and 15 µM
inactive: [1] | [2] | [3] | [5] | [6] | [7] | [8] | [9] | [12]

CN(C)[C@@H]1C(=O)C(C(N)=O)=C(O)[C@@]2(O)C(=O)C3=C(O)c4c(O)cccc4[C@@](C)(O)[C@H]3[C@H](O)[C@@H]12
active: [2] 50 µM | [4] 22.7 µM | [10] 50 µM | DIO2 (gene 1734) 100 µM and 61.6 µM | [11] 66.2 µM | [13] 50000 nM | [14] 89.4 µM
not listed: [15] | [17] | [18]
inactive: all other assays above

C#CCC1=C(C)C(OC(=O)C2C(C=C(C)C)C2(C)C)CC1=O (stereo not given)
active: [2] 9.95 µM | [19] 144 µM | [4] 4.27 µM | [8] 9.95 µM | DIO2 (gene 1734) 42.4 µM | [14] 2.64 µM
not listed: [15] | [17] | [18]
inactive: all other assays above

COP(=O)(NC(C)=O)SC (stereo not given)
not listed: DIO2 (gene 1734) | [15] | [17] | [18]
inactive: all other assays above

CCOP(=S)(OCC)SCCSCC
not listed: DIO2 (gene 1734) | [15] | [16] | [17] | [18]
inactive: all other assays above

CCCCSP(=O)(SCCCC)SCCCC
inactive: [3] | [6] | [8] | [9] | [12]
active: [1] 66.3 µM and 11.5 µM | [2] 31.1 µM and 49.9 µM | [3] 71.4 µM | [4] 32 µM and 15.8 µM | [5] 50 µM and 18.8 µM | [7] 63.3 µM and 49.9 µM | [10] 31.8 µM and 16 µM | [11] 50 µM and 16.1 µM | [13] 50 µM and 17 µM | [14] 68.3 µM and 49.9 µM
